Screening results (PubChem)
This excerpt belongs to a sample that is enriched for hits.
Lassa entry inh: Lassa virus entry inhibition; Potency, µM (top dose mostly 37.9 µM), usual class: inhibitors; 300,000 compounds, 1.2% hits; Lassa virus pseudotype entry inhibition, cell reporter; AID 540256; calls by dose curve; tested in HEK293 cells; also: nearly all actives have a fitted effect of over 50% in size
Vaccinia Venus: inhibitors of vaccinia virus (Venus reporter); Vaccinia virus Venus reporter expression, fluorescence; Potency, µM (series often up to 36.5 µM), usual class: inhibitors; 330,000 compounds, 0.46% hits; AID 720580; calls by dose curve; tested in A549 cells; also: nearly all actives have a fitted effect of over 30% in size
Shiga inhibitor: Shiga toxin inhibition; Vero cells, Shiga toxin protein synthesis inhibition reporter; inhibition, % at 38.7 µM; 290,000 compounds, 9.2% hits; AID 2315; in the data active = inhibition mostly above about 28%, no sharp cut-off; inactive = mostly below about 43%
MARV entry inh: Marburg virus entry inhibition; Marburg virus pseudotyped entry inhibition, cell reporter; Potency, µM (highest dose often 37.8 µM), usual class: inhibitors; 300,000 compounds, 1.8% hits; calls by dose curve; tested in HEK293 cells
Vaccinia mCherry: inhibitors of vaccinia virus infection (mCherry reporter signal); 310,000 compounds, 0.63% hits; Vaccinia virus mCherry reporter infection, fluorescence; Potency, µM (top dose mostly 36.5 µM), usual class: inhibitors; AID 720579; calls by dose curve; tested in A549 cells; also: nearly all actives have a fitted effect of over 35% in size
CHX counter: counter-screen for Shiga toxin inhibitors: cycloheximide protein synthesis inhibition | cell reporter, cycloheximide protein synthesis inhibition counterscreen | max response, % | 300,000 compounds, 12% hits | AID 2314; in the data active = max response mostly above about 13%, no sharp cut-off; inactive = mostly below about 14%; also: read at 38.3 µM for the half of the compounds with a filed dose
Large screens that a line does not name were inactive.

Cc1ccc2c(c1)COc1c3ccc(C(=O)NCCO)cc3nn1-2	Shiga inhibitor 74, CHX counter 61 (no result: Lassa entry inh, MARV entry inh)
N#CCCC(CCC#N)(CCC#N)c1cc[n+](CCc2ccccn2)cc1	none (no result: Lassa entry inh, Shiga inhibitor, MARV entry inh, CHX counter)
OC(CCN1CCCCC1)(c1ccccc1)C1CC2C=CC1C2 (configuration not stated)	Lassa entry inh inconclusive, MARV entry inh 6.5µM (no result: Vaccinia Venus, Shiga inhibitor, Vaccinia mCherry, CHX counter)
COc1ccc(C(=O)Oc2c(CN3CCOCC3)cc(Cl)c3cccnc23)cc1OC	Vaccinia Venus inconclusive, Vaccinia mCherry inconclusive (no result: Lassa entry inh, Shiga inhibitor, CHX counter)
Cc1ccc(NC(=O)CN2CCCC2)cc1	none (no result: Lassa entry inh, Vaccinia Venus, Shiga inhibitor, MARV entry inh, Vaccinia mCherry)
Cc1c(Cl)cccc1Nc1nc(N)nc(CSC(=S)N2CCOCC2)n1	Lassa entry inh inconclusive, CHX counter 39
Cc1[nH]nc2c1C(c1ccco1)C(C#N)=C(N)O2 (configuration not stated)	none
COCC(=O)n1nc(-c2ccccc2)nc1NCc1cccs1	Shiga inhibitor 63, CHX counter 33
O=C(COc1ccc(Br)cc1Br)NC(=S)Nc1cccc(CO)c1	Shiga inhibitor 87, MARV entry inh inconclusive, CHX counter 97
Cc1ccc2oc(C(=O)NCc3ccc4c(c3)OCO4)c(C)c2c1	Lassa entry inh inconclusive, CHX counter 24 (no result: Vaccinia mCherry)
Cc1ccc(S(=O)(=O)NC(=O)COc2cc(C)ccc2C(C)C)cc1	Lassa entry inh inconclusive
O=C(NCCOc1ccccc1)c1ccccc1NC(=O)C1CCCO1 (configuration not stated)	MARV entry inh inconclusive, CHX counter 41 (no result: Lassa entry inh)
Cc1ccc(OCCn2nnc3sc4c(c3c2=O)CCC(C)C4)cc1 (configuration not stated)	MARV entry inh inconclusive (no result: Shiga inhibitor, CHX counter)
CCOc1ccc(-n2c(-c3ccccc3)nnc2-c2ccccc2)cc1	Lassa entry inh inconclusive
CC(=O)Nc1cc(-c2ccc(N(C)C)cc2)cn2c(-c3ccc(F)cc3)cnc12	none (no result: Lassa entry inh, Shiga inhibitor, MARV entry inh, CHX counter)
O=C(CCN1Cc2ccccc2OC(c2ccccc2F)C1)N1CCC(N2CCCC(O)C2)CC1 (configuration not stated)	none (no result: Lassa entry inh, Shiga inhibitor, MARV entry inh, CHX counter)
N/C(=N\OC(=O)c1ccc(Br)cc1)c1cccc([N+](=O)[O-])c1	Shiga inhibitor 20, CHX counter 26 (no result: Lassa entry inh, Vaccinia Venus, MARV entry inh, Vaccinia mCherry)
O=[N+]([O-])c1ccc(S(=O)(=O)NN=Cc2ccc3c(c2)OCO3)cc1	MARV entry inh inconclusive, Vaccinia mCherry inconclusive (no result: Shiga inhibitor, CHX counter)
O=C(/C=C/c1cccs1)NC1CCCC1	Shiga inhibitor 48.3
CC(=O)N(C)Cc1ccc(C(=O)CCl)cc1	CHX counter 26.2
COc1ccc([N+](=O)[O-])cc1NC(=O)CSCc1ccc(Br)cc1	none
CCOC(=O)COc1ccc2c3c(c(=O)oc2c1C)CCC3	CHX counter 15
Cc1oc2cc(O)ccc2c(=O)c1-c1cnn(-c2ccccc2)c1	MARV entry inh inconclusive (no result: Vaccinia mCherry)
COc1cccc(N=Nc2c(N)[nH][nH]c2=O)c1	Lassa entry inh inconclusive, Shiga inhibitor 59, CHX counter 55
Cc1cc(C)c(OCC(=O)NCC2COc3ccccc3O2)c(C)c1 (configuration not stated)	MARV entry inh 3.5µM (no result: Shiga inhibitor, CHX counter)
CC(=O)c1ccc(N(C(=O)Cn2nnc3ccccc32)C(C(=O)NCc2ccccc2)c2ccccn2)cc1 (configuration not stated)	Shiga inhibitor 76, MARV entry inh inconclusive, CHX counter 47
OCc1cccc(Cl)c1Cl	none (no result: Lassa entry inh, Vaccinia Venus, MARV entry inh, Vaccinia mCherry)
COc1cccc(NC(=O)CCC2CCN(C(=O)c3cccc(NC(C)=O)c3)CC2)c1	none
COc1ccc(N/C=C\C(=O)c2ccc3c(c2)OCO3)cc1	Lassa entry inh inconclusive, Shiga inhibitor 87.7, MARV entry inh inconclusive, CHX counter 63.2
Cc1cccc2sc(NC(=O)CSc3nc4ccccc4o3)nc12	MARV entry inh inconclusive (no result: Vaccinia Venus, Vaccinia mCherry)
C[n+]1ccn(CC(=O)c2cc(C(C)(C)C)c(O)c(C(C)(C)C)c2)c1	none (no result: Lassa entry inh, Vaccinia Venus, MARV entry inh, Vaccinia mCherry)
Cc1ccc(C(=O)C(=O)c2ccc(C)c(N)c2)cc1N	none
Cc1cc(C)c2sc(NC(=O)c3ccc([N+](=O)[O-])o3)nc2c1	Vaccinia Venus 11.2µM, Vaccinia mCherry inconclusive (no result: Lassa entry inh, MARV entry inh)
N#C/C(=C\c1ccc(Cl)cc1)C(=O)NCC1CCCO1 (configuration not stated)	none (no result: Shiga inhibitor, MARV entry inh, CHX counter)
